The source of these data is PubChem BioAssay (Tox21).

Inconclusive results are not listed. Where a call stands in place of a potency, no number is given. The source made the active and inactive calls. Unless noted, calls follow the shape of the dose curve; as a rule, active = well fitted inhibition curve with a large enough effect in the repeat runs; inconclusive = weak or mixed curves; inactive = flat fitted curve, though single readings scatter.

The nature of the first test: qHTS assay to identify small molecule HDAC inhibitors (AID 1259364).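 Also: wild-type HCT-116 cells with endogenous class I/II HDAC activity; top concentration of the series differs between compounds; nearly all actives have a fitted effect of over 45% in size.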 As to conditions: HCT-116 HDAC-Glo I/II luminescence, 2 h; series mostly up to 92.4 µM. In a few lines:
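Relative class I and II HDAC activity is taken from the luminogenic signal in HCT-116 cells, with compound exposure 2 hr and reagent development 30 min at room temperature.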
(qHTS replaces the single test concentration by a dilution series.)
`CCCCCCCC1CCC(=O)O1` (stereo not given): the Potency entry is “inactive”. In the case of `CC(=O)N(C)C`, the Potency entry was “inactive”. The same measure, in the same setting: to `CS(=O)(=O)c1ccc([C@@H](CC2CCCC2)C(=O)Nc2cnccn2)cc1Cl` belongs “inactive”. For the molecule `COc1ccc2ccccc2c1`, the Potency entry is “inactive”.

On to `Nc1ccc(N)c([N+](=O)[O-])c1`, for which the Potency entry was “inactive”.

A further test is described as follows: qHTS assay to identify small molecule agonists of the sonic hedgehog signaling (Shh) pathway (AID 1259368; calls by dose curve;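 also: NIH/3T3-derived 3T3Gli1-Luc cells carrying a stable Gli1-driven firefly luciferase reporter; nearly all actives have a fitted effect of over 15% in size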). The settings on record: NIH/3T3 Gli1-Luc reporter, luciferase, 24 h; series mostly up to 92.4 µM. The method, boiled down: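 Mouse fibroblast (NIH/3T3) reporter cells with stably integrated Gli1-Luc were treated 24 hr with compound; firefly luciferase luminescence served as the read-out.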
Consider `CCCCCCCC1CCC(=O)O1` (stereo not given), for which the Potency entry is “inactive”.

On to `CS(=O)(=O)c1ccc([C@@H](CC2CCCC2)C(=O)Nc2cnccn2)cc1Cl`, for which the Potency result is “inactive”. As to `O=C1Cc2ccccc2C1`, the Potency entry is “inactive”. Same read-out and setting: to `COc1ccc2ccccc2c1` belongs “inactive”; to `Nc1ccc(N)c([N+](=O)[O-])c1`, “inactive”.
